Results on 40 compounds are retold here after PubChem BioAssay AID1573 (National Center for Advancing Translational Sciences (NCATS), 2009).

Inconclusive results are not listed. The source made the active and inactive calls. Calls come from the whole dose curve; as a rule, active = well fitted inhibition curve with a large enough effect; inconclusive = small, poorly fitted or top-dose-only effect; inactive = no such curve, though single readings can be large or run the other way.

Thyroid hormone receptor beta (Homo sapiens), sequence (P10828 whole entry, looked up, the tested form may be a part): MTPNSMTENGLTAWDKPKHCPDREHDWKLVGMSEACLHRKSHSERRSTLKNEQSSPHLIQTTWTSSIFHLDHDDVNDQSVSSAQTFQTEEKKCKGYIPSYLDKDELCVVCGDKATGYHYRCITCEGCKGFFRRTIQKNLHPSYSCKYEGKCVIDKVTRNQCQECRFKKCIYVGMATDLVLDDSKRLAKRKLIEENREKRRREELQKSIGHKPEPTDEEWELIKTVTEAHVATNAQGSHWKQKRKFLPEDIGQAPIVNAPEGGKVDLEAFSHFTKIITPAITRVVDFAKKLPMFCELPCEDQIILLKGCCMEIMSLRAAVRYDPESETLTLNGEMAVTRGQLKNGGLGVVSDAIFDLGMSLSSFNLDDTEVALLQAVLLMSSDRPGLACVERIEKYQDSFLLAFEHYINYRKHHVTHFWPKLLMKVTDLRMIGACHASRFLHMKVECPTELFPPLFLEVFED

The assay has as its target Thyroid hormone receptor beta (Homo sapiens) (UniProt P10828). Put plainly: Concentration Response Confirmation Assay for Inhibitors of the Interaction of Thyroid Hormone Receptor and Steroid Receptor Coregulator 2. To be noted: TRb LBD + Texas Red SRC2 peptide, fluorescence polarization, 5 h; series mostly up to 92.2 µM. The text has this: NIH Molecular Libraries Probe Production Network [MLPCN] NIH Chemical Genomics Center [NCGC] MLPCN Grant: DK058080 Assay Provider: R. Kip Guy, St. Jude Children's Research Hospital NCGC Assay Overview: Thyroid receptor (TR) regulates many homeostatic processes including basal metabolism, cardiovascular function, body weight, and lipid trafficking. TR modulators are potential therapeutics for obesity and hyperlipidemias but current thyroid analogs have undesirable side effects, particularly cardiac stimulation. To identify inhibitors that specifically prevent the interaction of TR with the steroid receptor coregulator 2 (SRC2), a fluorescence polarization assay was screened. This assay detects interaction of the ligand-binding domain of human TRb with a Texas Red labeled SRC2 peptide, corresponding to a 20 amino acid region of the nuclear receptor interaction domain (Arnold et al., 2006). Small molecule inhibitors that block the interaction of TR and SRC2 are detected by a decrease in fluorescence polarization. This assay is a confirmation assay for AID 1469. Arnold, L. A.; Estebanez-Perpina, E.; Togashi, M.; Shelat, A.; Ocasio, C. A.; McReynolds, A. C.; Nguyen, P.; Baxter, J. D.; Fletterick, R. J.; Webb, P.; Guy, R. K. A high-throughput screening method to identify small molecule inhibitors of thyroid hormone receptor coactivator binding. Sci STKE 2006, p 13.
NCGC Assay Protocol Summary: For screening, 5 uL/well 0.6 uM TRb and 20 nM SRC2 Texas Red in protein buffer (20mM Tris hydrochloride, 100mM NaCl, 10% glycerol, 1mM EDTA, 0.01% NP-40, 1mM DTT, 1uM T3 and 5% DMSO) was dispensed into black solid 1536-well plates (Grenier) using a solenoid-based dispenser. Following transfer of 23 nL compound or DMSO vehicle by a pin tool, the plates were centrifuged 15 s at 1000 RPM and incubated 5 hr at ambient temperature. The plates were read by an Envision (Perkin Elmer) to detect fluorescence polarization of SRC2 Texas Red (555 nm excitation and 632 nm emission). Data were normalized to unbound (all components except TRb) and bound SRC2 Texas Red controls. In this assay, we provide % activity data for each concentration as well as potencies for the active compounds. Keywords: NIH Roadmap, MLPCN, MLI, MLSMR, qHTS, NCGC, qHTS, thyroid hormone receptor, steroid receptor coactivator, fluorescence polarization
On the technique in general: In fluorescence polarisation assays a small probe gives low polarisation when free and higher when bound to something large.
`Cc1ccccc1Nc1cc2ccccc2c(=O)[nH]1`: the Potency is 15.8 µM (active). Then `COn1c2c(c3c4nonc4ccc31)CCCC2`, with 35.5 µM (active); and `C=CCNC(=O)/C(C#N)=C\c1cc(Cl)c(OCC)c(OC)c1`, with 35.5 µM (active).

Regarding `CS(=O)(=O)c1ccc(C(=O)OCC(=O)NC(=O)C2CCCCC2)cc1[N+](=O)[O-]`, the Potency was 10 µM (active). For the compound `COc1cc(C(c2c(C)[nH][nH]c2=O)c2c(C)[nH][nH]c2=O)ccc1OC(=O)c1cccc(C)c1`, the Potency was 31.6 µM (active). As to `O=C(O)/C=C/C(=O)Nc1ccc(OC(F)(F)F)cc1Br`, the Potency was 50.1 µM (active). Under `O=C(NNc1cc(N2CCOCC2)nc(N2CCOCC2)n1)c1ccc([N+](=O)[O-])cc1` stands 20 µM (active). Take `O=C1CCCC(O)=C1N=Nc1cccc(S(=O)(=O)N2CCOCC2)c1`: the Potency entry is “inactive”. Then `Oc1ccc2ccccc2c1C=NC12CN3CCN(CN(C3)C1)C2`, with 28.2 µM (active). In the case of `Cc1nnc(SCC(=O)Nc2ccc(N(C)C)cc2)[nH]c1=O`, the Potency entry is “inactive”. Then `CC(NC(=O)Nc1ccc(O)cc1)(C(F)(F)F)C(F)(F)F`, with “inactive”; and `CN1CCc2ccc3c4c2[C@]1(C)Cc1cccc(c1-4)OCO3`, with 89.1 µM (active); and `O=c1cc(C23CC4CC(CC(C4)C2)C3)[nH][nH]1`, with “inactive”. Then `CCCCOc1ccc(C(=O)CCN2CCCCC2)cc1`, with 5.01 µM (active); and `Cc1cccc(S(=O)(=O)c2cn(Cc3ccccc3)c3cc(N4CCC(C)CC4)c(F)cc3c2=O)c1`, with “inactive”; and `Oc1ccc2ccccc2c1/C=N/c1nccs1`, with 31.6 µM (active).

On to `CCCCCCN=CC1=C(O)CC(C)(C)CC1=O`, for which the Potency entry was “inactive”.

Consider `Cn1c(=O)[nH]c2nnc(-c3ccc(Cl)c(Cl)c3)nc2c1=O`, for which the Potency result was “inactive”. Then `CN(CCO)c1nc(N)c2c(N)nc3c(c2c1C#N)CC(=O)N3C1CCCC1`, with “inactive”. Under `Cc1nc2ccccc2n2c(O)c(CC(=O)O)cc12` stands 35.5 µM (active).

For `CN1N=C(C(C)(C)C)CC1=O`, the Potency result is “inactive”. Under `Cc1ccc(OC(=S)Nc2ccc(O)cc2)cc1` stands “inactive”. Then `Nc1cc(-c2ccncc2)c[nH]c1=O`, with “inactive”; and `C=CC(=O)OCCOc1ccccc1`, with 112 µM (active).

With `COc1ccc(-c2nc(CS(=O)CC(=O)NCc3ccccn3)c(C)o2)cc1` (stereo not given), the Potency was 35.5 µM (active).

`CC1=NN(Cc2ccccc2)C(=O)C1`: the Potency entry is “inactive”. Then `Cn1c(NNC(=O)c2c(F)cccc2F)cc(=O)n(C)c1=O`, with “inactive”. Consider `Cc1cc(N=Cc2c(O)ccc3ccccc23)no1`, for which the Potency is 28.2 µM (active).

Regarding `O=C(O)C1C2C=CC(O2)C1C(=O)Nc1ccc(S(=O)(=O)N2CCc3ccccc32)cc1` (stereo not given), the Potency was 39.8 µM (active).

For `CCCc1cc(=O)[nH]c(=S)[nH]1`, the Potency entry is “inactive”. As to `O=C(NNc1cc(N2CCOCC2)nc(N2CCOCC2)n1)c1ccc(Cl)c(Cl)c1`, the Potency was 31.6 µM (active). Then `COc1cc(/C=C(\C#N)C(=O)NCC2CCCO2)ccc1OCCC(C)C` (stereo not given), with 35.5 µM (active); and `C=CCNC(=O)/C(C#N)=C/c1c(C)nn(-c2ccc(Cl)cc2)c1Cl`, with 17.8 µM (active). As to `Nc1cc(-c2ccccc2)c[nH]c1=O`, the Potency result was “inactive”. On to `CCCCOc1ccc(C(=O)CCN2CCOCC2)cc1`, for which the Potency is 5.01 µM (active). Then `Oc1ccc2ccccc2c1/C=N/c1nc2c(s1)CCCC2`, with 28.2 µM (active); and `Cc1cc2ccccc2n1CCNC(=O)C(C)Oc1ccccc1` (stereo not given), with “inactive”; and `O=C(O)/C=C/C(=O)Nc1ccc(SC(F)(F)C(F)(F)C(F)(F)F)cc1`, with 7.94 µM (active).

Regarding `Cn1cc[nH]c1=S`, the Potency result was “inactive”. Then `O=c1[nH]c(Nc2ccccc2)cc2ccccc12`, with 35.5 µM (active).
